Bioassay records as filed in PubChem BioAssay.
A selection: hits, their analogues and other compounds. The true share with any hit is near 0.47%.
TcdB GH inh: TcdB glycohydrolase inhibitors, primary screen, biochemical, single point, plate reader | TcdB glycohydrolase enzymatic assay | inhibition, % at 9.99 µM | 0.24% of 350,000 active | AID 652162, 2013; in the data active means inhibition above about 10%
Target sequence (P18177 whole entry, looked up): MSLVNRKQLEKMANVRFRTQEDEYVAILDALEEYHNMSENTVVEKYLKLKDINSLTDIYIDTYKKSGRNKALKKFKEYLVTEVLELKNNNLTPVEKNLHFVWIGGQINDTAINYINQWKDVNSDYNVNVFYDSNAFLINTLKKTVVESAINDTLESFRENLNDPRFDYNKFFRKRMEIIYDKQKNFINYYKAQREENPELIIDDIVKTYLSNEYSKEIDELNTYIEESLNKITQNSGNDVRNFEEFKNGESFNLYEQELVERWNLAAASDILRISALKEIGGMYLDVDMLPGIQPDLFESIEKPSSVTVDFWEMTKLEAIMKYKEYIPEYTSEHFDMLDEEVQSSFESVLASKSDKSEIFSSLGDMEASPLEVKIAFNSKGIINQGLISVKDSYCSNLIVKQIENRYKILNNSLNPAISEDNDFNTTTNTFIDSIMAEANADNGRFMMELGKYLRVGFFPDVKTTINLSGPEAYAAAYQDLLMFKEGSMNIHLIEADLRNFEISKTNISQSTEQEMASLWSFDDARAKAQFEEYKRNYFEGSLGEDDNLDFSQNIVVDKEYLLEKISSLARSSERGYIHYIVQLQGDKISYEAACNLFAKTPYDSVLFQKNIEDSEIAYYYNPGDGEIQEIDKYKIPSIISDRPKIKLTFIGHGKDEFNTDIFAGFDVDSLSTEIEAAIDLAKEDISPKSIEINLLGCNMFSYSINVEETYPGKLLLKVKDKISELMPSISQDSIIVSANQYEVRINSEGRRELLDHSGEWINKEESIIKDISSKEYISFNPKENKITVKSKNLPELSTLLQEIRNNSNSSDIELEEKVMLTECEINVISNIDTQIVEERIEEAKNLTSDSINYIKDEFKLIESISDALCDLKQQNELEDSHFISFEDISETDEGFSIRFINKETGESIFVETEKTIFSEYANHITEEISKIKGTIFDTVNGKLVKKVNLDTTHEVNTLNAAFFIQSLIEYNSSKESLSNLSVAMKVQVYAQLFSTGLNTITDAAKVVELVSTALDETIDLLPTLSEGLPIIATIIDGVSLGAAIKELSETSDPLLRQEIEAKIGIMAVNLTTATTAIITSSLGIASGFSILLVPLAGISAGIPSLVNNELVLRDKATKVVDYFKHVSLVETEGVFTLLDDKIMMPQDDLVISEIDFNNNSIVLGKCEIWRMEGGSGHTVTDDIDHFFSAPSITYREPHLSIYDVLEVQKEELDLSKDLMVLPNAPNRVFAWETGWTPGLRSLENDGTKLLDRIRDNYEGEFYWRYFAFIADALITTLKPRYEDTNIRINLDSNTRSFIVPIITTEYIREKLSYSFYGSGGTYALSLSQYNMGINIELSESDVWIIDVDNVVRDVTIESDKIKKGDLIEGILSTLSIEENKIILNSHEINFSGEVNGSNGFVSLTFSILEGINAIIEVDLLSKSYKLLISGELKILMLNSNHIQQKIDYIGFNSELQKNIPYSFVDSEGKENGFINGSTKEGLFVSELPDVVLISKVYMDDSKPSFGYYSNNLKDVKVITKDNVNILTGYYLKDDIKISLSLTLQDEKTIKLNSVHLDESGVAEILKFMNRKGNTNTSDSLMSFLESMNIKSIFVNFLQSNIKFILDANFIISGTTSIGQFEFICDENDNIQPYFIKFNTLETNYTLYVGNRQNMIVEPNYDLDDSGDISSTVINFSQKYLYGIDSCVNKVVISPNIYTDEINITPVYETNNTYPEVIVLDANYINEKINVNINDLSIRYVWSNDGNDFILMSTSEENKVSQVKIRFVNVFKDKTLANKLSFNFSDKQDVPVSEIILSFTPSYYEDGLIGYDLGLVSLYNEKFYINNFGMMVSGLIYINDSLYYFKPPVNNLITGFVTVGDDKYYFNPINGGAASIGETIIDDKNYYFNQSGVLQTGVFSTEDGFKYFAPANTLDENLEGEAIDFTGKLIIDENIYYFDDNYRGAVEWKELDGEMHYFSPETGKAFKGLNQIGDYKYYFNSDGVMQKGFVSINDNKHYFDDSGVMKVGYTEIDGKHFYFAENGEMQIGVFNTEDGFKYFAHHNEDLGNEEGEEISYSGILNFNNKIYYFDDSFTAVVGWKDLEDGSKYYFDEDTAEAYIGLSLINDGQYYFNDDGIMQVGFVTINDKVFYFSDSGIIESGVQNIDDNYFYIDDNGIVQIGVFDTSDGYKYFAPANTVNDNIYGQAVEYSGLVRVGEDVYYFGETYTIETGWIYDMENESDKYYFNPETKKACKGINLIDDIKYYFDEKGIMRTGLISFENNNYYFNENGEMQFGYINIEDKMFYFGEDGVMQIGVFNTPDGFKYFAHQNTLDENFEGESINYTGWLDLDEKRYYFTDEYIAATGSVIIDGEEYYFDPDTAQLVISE
Y pestis TopoI: Yersinia pestis topoisomerase I inhibitors, primary screen, biochemical, cleavage product accumulation, plate reader, single point; activity, % at 10 µM; AID 504884, 2011; 0.064% of 360,000 active; Y. pestis Topo-I cleavage product accumulation; in the data active means activity above about 50%, passing the limit was not always enough
Mtb BioA inh: M. tuberculosis BioA enzyme inhibitors, primary screen, biochemical, plate reader, single point, HTS. 7,8-diaminopelargonic acid synthase BioA (Mycobacterium tuberculosis). AID 602481, 2012. 0.096% of 360,000 active. inhibition, % at 9.99 µM. purified M. tuberculosis BioA enzyme; in the data active means inhibition above about 40%
FadD28 binding: inhibitors of FadD28 bisubstrate probe binding, primary screen, biochemical, fluorescence polarization, single point | Mycobacterium tuberculosis FadD28 fatty-acid-AMP ligase | inhibition, % at 12.5 µM | 0.22% of 360,000 active; in the data active means inhibition above about 8.5%, passing the limit was not always enough
* marks the source's active call; other numbers are inactive results; . = no result shown.

SMILES	TcdB GH inh	Y pestis TopoI	Mtb BioA inh	FadD28 binding
CCC(C(=O)NC1CCCC1)n1c(-c2cc3ccccc3[nH]2)nc2ccccc21 (configuration not stated)	1	.	.	.
O=C(CN1C(=O)C2CC=CCC2C1=O)Nc1nc2ccc(F)cc2s1 (configuration not stated)	1	5	.	1
COc1ccc(-c2nc(CS(=O)CC(=O)NCc3ccco3)c(C)o2)cc1OC (configuration not stated)	1	3	2	-1
CCc1nc2c(OCCC3CCCCC3)cccn2c1N(C)C(=O)c1ccc(OC)cc1	8	28	-1	-6
COCCN(C(=O)COC(=O)c1cc2ccccc2cc1OC)c1c(N)n(Cc2ccccc2)c(=O)[nH]c1=O	3	32	.	-2
Cc1ccc(Cc2c(C)nc3nc(SCC(=O)N4CCC5(CC4)OCCO5)nn3c2C)cc1	.	31	.	0
COc1cc(/C=C/C(=O)OCC(=O)NC(=O)NC(C)(C)C)ccc1O	16*	-8	-1	0
CCCNC(=O)N1CC[C@@H]2[C@@H](CO)N(C)c3ccc(-c4ccc(F)cc4)cc3[C@@H]21	12*	.	11	.
O=C(NN1C(=O)/C(=C/C=C/c2ccco2)SC1=S)c1ccccc1O	0	-31	-1	58*
Cc1ccccc1-c1nc(CS(=O)CC(=O)NCCc2ccc(Cl)cc2)c(C)o1 (configuration not stated)	0	-7	-5	0
COc1ccc(CN2CCN(C(=O)c3ccccc3F)CC2)c(OC)c1OC	2	1	.	1
CC1=NN(c2ccccc2)C(=O)/C1=C/c1c(O)n(-c2ccc(F)cc2)[nH]c1=O	.	5	0	19*
Cc1cccc(-n2c(=O)c3ccccc3n3c(=S)[nH]nc23)c1C	12*	8	0	2
O=C(O)CSC(C(=O)Nc1ccc(C(F)(F)F)cc1)c1ccccc1 (configuration not stated)	.	-1	0	10*
CCn1c(=N)n(CC(O)c2ccco2)c2ccccc21 (configuration not stated)	.	3	-2	-1
CCN(CCO)CC1CCCC2CCCCC21 (configuration not stated)	0	.	.	.
CC(C)(C)OC(=O)CC[C@@]12N=C(c3ccc(OCCCO)cc3)O[C@@H]1c1ccccc1CN(Cc1ccccc1)C2=O	-1	.	0	.
Cc1ccc(NS(=O)(=O)c2ccc(C)c(NC(=S)NCCN3CCOCC3)c2)c(C)c1	16*	-12	0	0
CC(=O)N/N=C(\C)c1ccc2c(c1)OCCO2	1	-1	.	-1
C[C@H](CO)N1C[C@H](C)[C@H](CN(C)S(=O)(=O)c2ccc(F)cc2)Oc2ccc(NC(=O)Cc3cn(C)c4ccccc34)cc2CC1=O	0	.	-1	.
O=c1cc2c(=O)oc3cc(O)c(O)oc3c2c(O)c1O	-5	-5	1	11*
Cc1[nH]c(-c2ccc(F)cc2)cc1C(=O)N1CCN(c2ccccc2)CC1	21*	25	8	0
COc1cc2ccccc2cc1C(=O)OCC(=O)N(CC(C)C)c1c(N)n(Cc2ccccc2)c(=O)[nH]c1=O	2	71*	-3	6
O=C(COC(=O)c1ccc(Cl)c(S(=O)(=O)N2CCCCCC2)c1)Nc1ccccc1	1	13	.	62*
Cc1cc(=O)c2c(N(C)C)cccc2[nH]1	1	-5	0	-1
SMILES	TcdB GH inh	Y pestis TopoI	Mtb BioA inh	FadD28 binding
CCN(CC)C(=S)Sc1c(-c2ccccc2)c2cc(Cl)ccc2[nH]c1=O	.	1	.	-2
Cc1ccc(CSCCNC(=O)c2ccc(Cl)c(S(=O)(=O)N3CCOCC3)c2)cc1	.	12	10	34*
O=C(CCOc1ccccc1)N1CCN(S(=O)(=O)c2ccccc2F)CC1	1	0	1	-3
Cn1cccc1/C=C1\SC(=S)N(NC(=O)c2ccccc2O)C1=O	1	-6	.	2
O=C(OCC(=O)N1CCCCC1)c1ccccc1SCC(=O)N1CCCCC1	16*	12	-2	-4
COCC(=O)N1CC[C@@H]2[C@H]1c1cc(-c3ccccc3)ccc1N(C)[C@@H]2CO	1	.	.	.
CCCn1c(=S)[nH]c2sc3c(c2c1=O)CCCC3	1	-6	-3	0
Nn1c(SCCOc2ccc(Cl)cc2)nnc1-c1cccnc1	.	3	.	-2
Cn1c(=O)c2c([nH]c(=S)n2CCCc2ccccc2)n(C)c1=O	9	6	-1	-3
CCCCCCCCCCCCCCC(O)C[N+](C)(CCO)CCO (configuration not stated)	2	-40	.	17*
Nc1c(Cl)ncnc1NCc1cccnc1	2	-2	8	-2
NS(=O)(=O)c1ccc(-c2ccc(/C=C3\NC(=S)NC3=O)o2)cc1	-6	-3	2	10*
Cc1cc2c(c(=O)n1Cc1cccnc1)C(c1ccccc1)C(C#N)=C(N)O2 (configuration not stated)	.	-1	48*	-1
Cc1ccc(-n2c3c(cc(C(=O)NCc4ccco4)c2=O)C(=O)CCC3)cc1	1	-2	31	1
O=S(=O)(c1ccc(NC(=S)N/N=C/c2ccc(O)c(O)c2)cc1)N1CCOCC1	5	-10	-1	0
O=C1CSC(=S)N1/N=C/c1ccc(O)c(O)c1O	.	-7	-1	9.4*
Cc1ccc(C)n1-c1sccc1C(=O)O	.	-19	-4	21*
COc1cc(Cn2c(-c3ccc(O)c(OC)c3)nc3ccccc32)ccc1O	15*	0	.	-11
O=C1C2ON(c3ccccc3)C(c3ccccn3)C2C(=O)N1c1ccc(Br)cc1 (configuration not stated)	1	-1	-1	13*
Cc1cc(/C=C2\SC(=S)NC2=O)c(C)[nH]1	0	-12	4	33*
CC(=O)Nc1ccc(/C=N/NC(=O)CNS(=O)(=O)c2ccccc2)cc1	0	-4	.	-3
COc1cc(/C=C/C(=O)OCC(=O)NCc2ccco2)ccc1O	15*	11	-1	-2
Cc1nc(C)c(-c2csc(Nc3ccc(N)cc3)n2)s1	3	-11	-1	-5
O=C(O)c1ccccc1N/N=C\c1ccnc2ccccc12	.	-11	.	11*
CCCCCOc1ccc(C2C(C(=O)c3ccc(C)o3)=C(O)C(=O)N2c2cc(C)on2)cc1 (configuration not stated)	1	88*	-3	-6
SMILES	TcdB GH inh	Y pestis TopoI	Mtb BioA inh	FadD28 binding
Cc1ccc(Nc2n[nH]c(=S)s2)cc1	2	-3	0	1
S=c1[nH]nc(NC2CCCCC2)s1	18*	-11	0	-3
COc1ccc(CN2CCCC(C(=O)N3CCCC3)C2)c(OC)c1OC (configuration not stated)	-1	1	-1	-2
C/C=C/c1ccc2c(c1)O[C@H](CN(C)C(=O)Nc1ccc(F)cc1)[C@H](C)CN([C@H](C)CO)S2(=O)=O	-1	.	1	.
Cc1nnc(SCc2ccon2)n1-c1ccccc1	.	4	-1	-3
COc1ccccc1NS(=O)(=O)c1cccc(NC(=S)NCCN2CCOCC2)c1	1	1	.	0
O=C(O)CCCN1C(=O)/C(=C/C=C/c2ccco2)SC1=S	-1	-18	.	19*
